Only some compounds are listed: those with a hit (about 1.8% of all), similar ones and a draw of the others.
Myeloid diff 2 = promotes myeloid progenitor differentiation; AID 624256; ER-HoxA9 myeloid progenitors, lysozyme-GFP differentiation, flow cytometry; calls only at 10 µM; hit rate 1% among 360,000;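 active means normalized GFP-positive differentiation at or above the plate's own cutoff, the solvent-only control mean plus 3 SD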;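 further: cells exposed to compound for four days before flow analysis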
ABCB6 inh 2 = human ABCB6 transporter inhibition | fluorescence ratio to DMSO, % at 10 µM | Q9NP58 | AID 602162 | K562-ABCB6 porphyrin accumulation, flow cytometry, 1 h; stronger effect = lower value | hit rate 0.19% among 360,000;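 active means fluorescence ratio to DMSO below 75%, the collection mean minus 3 SD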;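 further: signal is porphyrin accumulated inside mitochondria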
Target sequence (Q9NP58 whole entry, looked up): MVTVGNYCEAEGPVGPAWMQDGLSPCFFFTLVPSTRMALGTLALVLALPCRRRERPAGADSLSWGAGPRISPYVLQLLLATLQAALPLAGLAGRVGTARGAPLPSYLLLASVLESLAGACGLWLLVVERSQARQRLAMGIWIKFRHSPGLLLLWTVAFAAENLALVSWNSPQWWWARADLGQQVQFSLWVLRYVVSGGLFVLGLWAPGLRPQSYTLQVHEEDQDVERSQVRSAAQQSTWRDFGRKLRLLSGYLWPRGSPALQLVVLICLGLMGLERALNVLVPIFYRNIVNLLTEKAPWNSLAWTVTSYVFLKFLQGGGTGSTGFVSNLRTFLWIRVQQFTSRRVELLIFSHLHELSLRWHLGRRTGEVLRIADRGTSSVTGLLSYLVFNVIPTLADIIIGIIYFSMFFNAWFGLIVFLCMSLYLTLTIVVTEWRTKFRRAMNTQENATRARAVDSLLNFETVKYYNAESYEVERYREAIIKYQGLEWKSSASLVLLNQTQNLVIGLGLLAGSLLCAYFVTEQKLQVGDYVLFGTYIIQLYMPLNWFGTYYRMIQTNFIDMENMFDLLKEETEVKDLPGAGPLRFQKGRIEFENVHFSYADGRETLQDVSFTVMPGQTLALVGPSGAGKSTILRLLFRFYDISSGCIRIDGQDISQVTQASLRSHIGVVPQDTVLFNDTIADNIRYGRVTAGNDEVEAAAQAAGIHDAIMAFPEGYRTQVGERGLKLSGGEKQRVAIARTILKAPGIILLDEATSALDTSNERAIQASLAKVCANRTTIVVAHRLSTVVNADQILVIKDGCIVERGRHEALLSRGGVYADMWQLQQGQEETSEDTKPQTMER
Exocytosis inh = lytic granule exocytosis inhibition; TALL-104 LAMP-1 surface exposure, flow cytometry; cells stimulated with thapsigargin and PMA; inhibition, % at 10 µM; hit rate 0.66% among 360,000; AID 651702;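 active means inhibition above about 55%, limit read from the data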
Granule exo CP1 = lytic granule exocytosis inhibition | inhibition, % at 10 µM | TALL-104 cells, LAMP-1 externalization, flow cytometry; stimulated with PMA plus thapsigargin | hit rate 11% among 1,500 | AID 651954 | shares compounds with Exocytosis inh; in the data active means inhibition above about 60%
Numbers stand for hits; i = inactive; ? = inconclusive; nt = no result given; + = active, no number.

SMILES	Myeloid diff 2	ABCB6 inh 2	Exocytosis inh	Granule exo CP1
O=C(CN1C(=O)C(=O)c2ccccc21)c1ccccc1	i	i	i	nt
Cc1ccc(C(=O)N2[C@@H]3CN(C)C(=O)[C@@]2(Cc2ccccc2)[C@H]2C(=O)N(Cc4ccccc4)C(=O)[C@@H]32)cc1	i	i	i	nt
Cc1ccc(S(=O)(=O)N2CCCCC2)cc1NC(=O)CNC(C)c1ccc(Cl)c(Cl)c1 (stereo unspecified)	i	i	i	nt
N#Cc1c(N2CCN(C(=O)c3ccccc3)CC2)nc(-c2ccccc2)c2c1CCCC2	i	i	i	nt
COc1ccc([C@H]2C[C@@H](O)[C@H](n3cc(COC(=O)c4ccccc4)nn3)CN2C(=O)c2cccs2)cc1	i	i	i	nt
COc1ccccc1CCNC(=O)Cn1ccc2cc(S(=O)(=O)N3CCC(C)CC3)ccc21	+	i	59.9	i
C[C@H](CO)N1C[C@H](C)[C@@H](CN(C)C(=O)NC2CCCCC2)Oc2ccc(NS(C)(=O)=O)cc2C1=O	i	i	73	i
CCOC(=O)c1n[nH]n2c1nc(=O)c1ccccc12	i	i	i	nt
O=C1COc2ccc(-c3csc(=Nc4ccc(OC(F)F)cc4)n3CC3CCCO3)cc2N1 (stereo unspecified)	i	i	i	nt
O=C(NCC1CCCO1)c1cc([N+](=O)[O-])ccc1N1CCC(Cc2ccccc2)CC1 (stereo unspecified)	i	i	i	nt
O=C1N/C(=C/c2cccs2)C(=O)N1Cc1ccccc1F	i	i	i	nt
Cc1ccc2c(c1)[C@H]1[C@H](CO2)[C@H](c2ccccc2)[C@]2(C)C(=O)NCC(=O)N12	i	i	i	nt
CC(=O)Nc1cccc(-n2c(=O)n(Cc3ccccc3)c(=O)c3[nH]cnc32)c1	i	i	55.5	i
COc1cccc(/C=C/C(=O)OCC(=O)Nc2cccc(S(=O)(=O)NC3=NCCCCC3)c2)c1	i	i	i	nt
OC(c1ccc2ccccc2c1)c1ncc(-c2ccc(C(F)(F)F)cc2)[nH]1 (stereo unspecified)	i	i	i	nt
COC(=O)c1ccc(CNC(=O)Cn2cnc3c(SC)nc(N)nc32)cc1	i	i	i	nt
CCOC(=O)Cn1c(=O)oc2cc(S(=O)(=O)N(C)c3cccc(C)c3)ccc21	i	i	61.8	i
O=S(=O)(c1cccc2nonc12)N1CCCCCC1	i	i	i	nt
CC(C)c1c(O)nc(SCCN2CCOCC2)[nH]c1=O	i	i	i	nt
CC(=O)Nc1ccc(NC(=O)CSCCc2ccccn2)cc1	i	i	i	nt
COCCn1c(SCc2cccc(F)c2)nc2cc(C(=O)OC)ccc2c1=O	i	i	74.6	i
CN(C)CCN(C(=O)c1cccc(Cl)c1)c1nc2c(Cl)cccc2s1	i	i	i	nt
COc1cccc2c1C(=O)c1ccc3ccccc3c1C2=O	i	i	61.4	78.0
COc1ccc(C)cc1S(=O)(=O)N(C)CC(=O)NCc1ccco1	i	i	i	nt
CCOC(=O)c1nnn2c1nc(N(CC)CC)c1ccccc12	i	i	74	i
SMILES	Myeloid diff 2	ABCB6 inh 2	Exocytosis inh	Granule exo CP1
CCCCN1C(=O)C2(NNc3ccccc3O2)c2ccccc21 (stereo unspecified)	i	i	i	nt
Cc1nc2nc(-c3ccco3)[nH]n2c(=O)c1Cc1ccccc1	i	i	i	nt
Cc1ccc(NC(=O)CNC(=O)C2CCCCC2)nc1	i	i	i	nt
COc1ccc(S(=O)(=O)N2CCCC2C(=O)Nc2ccc(C)cc2)cc1 (stereo unspecified)	i	i	i	nt
CC1(C(=O)NS(=O)(=O)c2ccc(Cl)cc2)CCN1C(=O)Cc1ccsc1 (stereo unspecified)	i	i	78.3	i
CCCN(C(=O)C(=O)Nc1ccc2nc3n(c(=O)c2c1)CCCCC3)c1ccc(OCC)cc1	i	i	i	nt
O=C1NC(c2ccccc2)=C(c2ccccc2)C1=O	i	i	i	nt
CCN/N=C(\Cc1nc2ccccc2[nH]1)c1ccccc1	i	i	i	nt
COC(=O)Nc1ccc2c(c1)N(C(=O)CCN1CCOCC1)c1ccccc1S2	i	i	i	nt
Cc1cc(C)c(C)c(S(=O)(=O)Nc2cccc(-n3cnnn3)c2)c1C	i	i	60	i
Cc1ccc2sc(N(CCCN(C)C)C(=O)CCS(=O)(=O)c3ccccc3)nc2c1C	?	i	84	i
O=C(CCc1nc2ccccc2c(=O)[nH]1)OCC(=O)N1CCc2ccccc21	i	i	i	nt
CCN(CC)S(=O)(=O)c1cc(C(=O)O)ccc1Cl	i	i	i	nt
C[C@H](CO)N1C[C@H](C)[C@@H](CN(C)C(=O)Nc2ccc(C(F)(F)F)cc2)Oc2c(NC(=O)Nc3ccccc3)cccc2C1=O	i	i	i	nt
Cc1ccc([N+](=O)[O-])cc1NC(=S)NCCc1ccccc1	i	i	i	nt
COc1ccc(-c2oc3ncnc(NCCCN(C)C)c3c2-c2ccc(OC)cc2)cc1	i	i	69	i
CCN(Cc1ccccc1)S(=O)(=O)c1ccc(C(=O)N(CCCN(C)C)c2nc3c(C)c(C)ccc3s2)cc1	i	i	60	i
CCOC(=O)C1(CCOc2ccccc2)CCN(Cc2ccc(O)c(OCC)c2)CC1	i	i	81	i
COc1ccc(S(=O)(=O)N2CCN(C(=O)CCSc3ccccc3)CC2)cc1	i	i	102.1	i
CCCS(=O)(=O)NC(=O)C1(C)CCN(C(=O)COc2ccc(Cl)cc2Cl)C1 (stereo unspecified)	i	i	61.2	i
O=S1(=O)N[C@@H](Cc2ccccc2)COc2cc(N3CC[C@H](O)C3)ccc21	i	i	i	nt
COc1cccc(-c2cc(CC3(O)CCN(CCCc4ccccc4)CC3)on2)c1	i	i	62.8	i
CCOc1ccc(C(c2c(NC(=O)c3ccccc3)sc(C)c2C)N2CCN(C)CC2)cc1 (stereo unspecified)	i	i	i	nt
CN(CC(=O)NCc1ccco1)S(=O)(=O)c1ccc(F)cc1	i	i	i	nt
CCOc1ccc(N(CC(=O)NCCc2ccc(C)cc2)S(=O)(=O)c2c(C)noc2C)cc1	i	i	79	i
SMILES	Myeloid diff 2	ABCB6 inh 2	Exocytosis inh	Granule exo CP1
CCOC(=O)C1=C(CCc2ccccc2)NC(=O)NC1c1cccc([N+](=O)[O-])c1 (stereo unspecified)	i	i	94.2	i
NC(=O)c1cc(S(=O)(=O)NCCCc2ccccc2)cs1	i	i	i	nt
COc1cccc(OC)c1C(=O)Nc1sc2c(c1C(N)=O)CCN(Cc1ccccc1)C2	i	i	i	nt
COc1cc(C#Cc2c(-c3cncn3C)n(C)c3ccc(-c4ccc(OC)nc4)cc23)cc(OC)c1	i	i	i	nt
CC(C)C[C@@H](CNCC(=O)[C@H](CC(=O)O)NC(=O)c1[nH]cnc1C(=O)N[C@H](CN)CC(C)C)NC(=O)c1nc[nH]c1C(=O)N[C@@H](C)C(=O)O	i	i	i	nt
Cc1cccc(CC(=O)NCC2CCCCC2)c1	i	i	i	nt
CCOc1ccc(OCC)c(NC(=O)CN(c2ccc(OC)cc2)S(=O)(=O)c2c(C)noc2C)c1	i	i	57	i
COc1ccc2sc(N(CCCN(C)C)C(=O)c3ccc(S(=O)(=O)N4CCc5ccccc5C4)cc3)nc2c1	?	i	76.4	84.1
CCOC(=O)C1Nc2ccc(C(F)(F)F)cc2C2c3ccccc3CC12 (stereo unspecified)	i	i	i	nt
COC(C(=O)NC(C(C)C)C(C)C)c1ccccc1 (stereo unspecified)	i	i	i	nt
O=C1C2C3CC(C(Br)C3Br)C2C(=O)N1c1nccs1 (stereo unspecified)	i	i	i	nt
CCOc1ccc(NC(=O)C2CCCN2S(=O)(=O)c2ccc(OCC)cc2)cc1 (stereo unspecified)	i	i	55.7	i
COc1ccc(S(=O)(=O)Nc2cccc3c2O[C@H](CN(C)Cc2ccc(Oc4ccccc4)cc2)[C@@H](C)CN([C@H](C)CO)C3=O)cc1	i	i	i	nt
O=C(Nc1cccc(Cl)c1)c1ccc(NCCCN2CCOCC2)c([N+](=O)[O-])c1	i	i	i	nt
COc1ccc(C(=O)CCN2CCCC(C)C2)cc1 (stereo unspecified)	i	i	71	i
